Data from PubChem BioAssay AID1159580 (chemical genetic matrix, 2015).
Out of some 5,500 compounds screened, about 2,000 (36%) were called active. Not shown: some 18% with an inconclusive outcome. The list shows a part of the results. Values without a mark were called inactive. Rule as the data show it: active = normalized growth mostly below about 0.91 (no sharp cut-off); inconclusive = no clear call, values can overlap the other calls; inactive = mostly above about 0.92.

Test: chemical genetic growth profiling, strain panel (AID 1159580);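 also: tested at 20 µM; growth read once vehicle control cultures reached saturation at 30 °C; 1 = growth at the plate median or of vehicle wells; lower values mean less growth of the strain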
Details: growth OD

## COc1ccc2cc(CCC(C)=O)ccc2c1
S. cerevisiae deletion strains, locus YJR075W, strain HOC1, active compounds read low
  normalized growth: 0.965
S. cerevisiae deletion strains, locus YKL009W, strain mrt4, active compounds read low
  normalized growth: 0.86 (active)
S. cerevisiae deletion strains, locus YKL068W, active compounds read low
  normalized growth: 0.963
S. cerevisiae deletion strains, locus YKL085W, strain MDH1 (second series), active compounds read low
  normalized growth: 0.966
S. cerevisiae deletion strains, locus YKL085W, strain MDH1, active compounds read low
  normalized growth: 0.966
S. cerevisiae deletion strains, locus YKL160W, strain elf1, active compounds read low
  normalized growth: 0.997
S. cerevisiae deletion strains, locus YKL190W, strain CNB1, active compounds read low
  normalized growth: 0.972
S. cerevisiae deletion strains, locus YKR001C, strain vps1, active compounds read low
  normalized growth: 0.932
S. cerevisiae deletion strains, locus YKR026C, strain gcn3, active compounds read low
  normalized growth: 0.984
S. cerevisiae deletion strains, locus YKR091W, strain srl3, active compounds read low
  normalized growth: 0.992
S. cerevisiae deletion strains, locus YLL001W, strain dnm1, active compounds read low
  normalized growth: 0.982
S. cerevisiae deletion strains, locus YLL026W, active compounds read low
  normalized growth: 0.991
S. cerevisiae deletion strains, locus YLL041C, strain sdh2, active compounds read low
  normalized growth: 0.996
S. cerevisiae deletion strains, locus YLR027C, strain aat2, active compounds read low
  normalized growth: 0.997
S. cerevisiae deletion strains, locus YLR039C, strain RIC1, active compounds read low
  normalized growth: 1.11
S. cerevisiae deletion strains, locus YLR058C, strain SHM2, active compounds read low
  normalized growth: 0.948
S. cerevisiae deletion strains, locus YLR102C, strain apc9, active compounds read low
  normalized growth: 0.944
S. cerevisiae deletion strains, locus YLR113W, strain HOG1, active compounds read low
  normalized growth: 0.965
S. cerevisiae deletion strains, locus YLR221C, strain rsa3, active compounds read low
  normalized growth: 0.992
S. cerevisiae deletion strains, locus YLR258W, strain gsy2, active compounds read low
  normalized growth: 0.998
S. cerevisiae deletion strains, locus YLR262C, strain YPT6 (second series), active compounds read low
  normalized growth: 1.03
S. cerevisiae deletion strains, locus YLR262C, strain YPT6, active compounds read low
  normalized growth: 1.04
S. cerevisiae deletion strains, locus YLR268W, strain sec22, active compounds read low
  normalized growth: 1.01
S. cerevisiae deletion strains, locus YLR320W, strain mms22, active compounds read low
  normalized growth: 0.971
S. cerevisiae deletion strains, locus YLR330W, strain CHS5, active compounds read low
  normalized growth: 0.951
S. cerevisiae deletion strains, locus YLR342W, strain FKS1 (second series), active compounds read low
  normalized growth: 0.885
S. cerevisiae deletion strains, locus YLR342W, strain FKS1, active compounds read low
  normalized growth: 0.993
S. cerevisiae deletion strains, locus YLR357W, strain rsc2, active compounds read low
  normalized growth: 0.992
S. cerevisiae deletion strains, locus YLR370C, strain arc18, active compounds read low
  normalized growth: 0.998
S. cerevisiae deletion strains, locus YLR371W, strain rom2, active compounds read low
  normalized growth: 0.932
S. cerevisiae deletion strains, locus YLR384C, strain iki3, active compounds read low
  normalized growth: 0.986
S. cerevisiae deletion strains, locus YLR418C, strain cdc73, active compounds read low
  normalized growth: 0.78 (active)
S. cerevisiae deletion strains, locus YML016C, strain PPZ1, active compounds read low
  normalized growth: 0.941
S. cerevisiae deletion strains, locus YML032C, strain rad52, active compounds read low
  normalized growth: 0.967
S. cerevisiae deletion strains, locus YML120C, strain ndi1, active compounds read low
  normalized growth: 0.985
S. cerevisiae deletion strains, locus YML124C, strain tub3, active compounds read low
  normalized growth: 0.929 (active)
S. cerevisiae deletion strains, locus YMR058W, strain fet3, active compounds read low
  normalized growth: 0.996
S. cerevisiae deletion strains, locus YMR078C, strain ctf18, active compounds read low
  normalized growth: 0.929
S. cerevisiae deletion strains, locus YMR125W, strain sto1, active compounds read low
  normalized growth: 1.01
S. cerevisiae deletion strains, locus YMR129W, active compounds read low
  normalized growth: 0.983
S. cerevisiae deletion strains, locus YMR205C, strain PFK2, active compounds read low
  normalized growth: 1.01
S. cerevisiae deletion strains, locus YMR223W, strain ubp8, active compounds read low
  normalized growth: 0.895 (active)
S. cerevisiae deletion strains, locus YMR231W, strain pep5, active compounds read low
  normalized growth: 0.999
S. cerevisiae deletion strains, locus YMR263W, strain SAP30, active compounds read low
  normalized growth: 0.923
S. cerevisiae deletion strains, locus YMR307W, strain GAS1, active compounds read low
  normalized growth: 0.917
S. cerevisiae deletion strains, locus YNL067W, strain RPL9B, active compounds read low
  normalized growth: 0.97
S. cerevisiae deletion strains, locus YNL071W, strain lat1, active compounds read low
  normalized growth: 0.987
S. cerevisiae deletion strains, locus YNL128W, strain TEP1, active compounds read low
  normalized growth: 0.963
S. cerevisiae deletion strains, locus YNL153C, strain GIM3, active compounds read low
  normalized growth: 0.975
S. cerevisiae deletion strains, locus YNL183C, strain NPR1, active compounds read low
  normalized growth: 0.91
S. cerevisiae deletion strains, locus YNL209W, strain ssb2, active compounds read low
  normalized growth: 0.995
S. cerevisiae deletion strains, locus YNL233W, strain BNI4, active compounds read low
  normalized growth: 0.972
S. cerevisiae deletion strains, locus YNL248C, strain rpa49, active compounds read low
  normalized growth: 1.02
S. cerevisiae deletion strains, locus YNL250W, strain rad50, active compounds read low
  normalized growth: 0.943
S. cerevisiae deletion strains, locus YNL271C, strain bni1, active compounds read low
  normalized growth: 0.939
S. cerevisiae deletion strains, locus YNL298W, strain CLA4, active compounds read low
  normalized growth: 0.919
S. cerevisiae deletion strains, locus YNL307C, strain MCK1, active compounds read low
  normalized growth: 0.827 (active)
S. cerevisiae deletion strains, locus YNL322C, strain KRE1 (second series), active compounds read low
  normalized growth: 0.996
S. cerevisiae deletion strains, locus YNL322C, strain KRE1, active compounds read low
  normalized growth: 0.961
S. cerevisiae deletion strains, locus YNR049C, strain mso1, active compounds read low
  normalized growth: 0.991
S. cerevisiae deletion strains, locus YNR052C, strain pop2, active compounds read low
  normalized growth: 0.972
S. cerevisiae deletion strains, locus YOL006C, strain TOP1, active compounds read low
  normalized growth: 0.672
S. cerevisiae deletion strains, locus YOL012C, strain htz1
  normalized growth: 1.84
S. cerevisiae deletion strains, locus YOL147C, strain pex11, active compounds read low
  normalized growth: 0.939
S. cerevisiae deletion strains, locus YOR001W, strain rrp6, active compounds read low
  normalized growth: 0.979
S. cerevisiae deletion strains, locus YOR061W, strain CKA2, active compounds read low
  normalized growth: 0.947
S. cerevisiae deletion strains, locus YOR069W, strain VPS5, active compounds read low
  normalized growth: 0.97
S. cerevisiae deletion strains, locus YOR070C, strain gyp1, active compounds read low
  normalized growth: 0.991
S. cerevisiae deletion strains, locus YOR080W, strain dia2, active compounds read low
  normalized growth: 0.988
S. cerevisiae deletion strains, locus YOR083W, strain WHI5, active compounds read low
  normalized growth: 0.985
S. cerevisiae deletion strains, locus YOR106W, strain vam3, active compounds read low
  normalized growth: 1
S. cerevisiae deletion strains, locus YOR136W, strain idh2, active compounds read low
  normalized growth: 0.956
S. cerevisiae deletion strains, locus YOR144C, strain elg1, active compounds read low
  normalized growth: 0.951
S. cerevisiae deletion strains, locus YOR184W, strain ser1, active compounds read low
  normalized growth: 0.786 (active)
S. cerevisiae deletion strains, locus YOR231W, strain MKK1, active compounds read low
  normalized growth: 0.93
S. cerevisiae deletion strains, locus YOR265W, strain rbl2, active compounds read low
  normalized growth: 0.987
S. cerevisiae deletion strains, locus YOR270C, strain vph1, active compounds read low
  normalized growth: 0.886
S. cerevisiae deletion strains, locus YOR290C, strain snf2, active compounds read low
  normalized growth: 0.977
S. cerevisiae deletion strains, locus YOR316C, strain cot1, active compounds read low
  normalized growth: 0.943
S. cerevisiae deletion strains, locus YPL051W, strain arl3, active compounds read low
  normalized growth: 0.985
S. cerevisiae deletion strains, locus YPL055C, strain LGE1, active compounds read low
  normalized growth: 0.88
S. cerevisiae deletion strains, locus YPL078C, strain atp4, active compounds read low
  normalized growth: 0.981
S. cerevisiae deletion strains, locus YPL106C, strain sse1, active compounds read low
  normalized growth: 0.96
S. cerevisiae deletion strains, locus YPL240C, strain hsp82, active compounds read low
  normalized growth: 0.992
S. cerevisiae deletion strains, locus YPL241C, strain CIN2, active compounds read low
  normalized growth: 0.96
S. cerevisiae deletion strains, locus YPL256C, strain CLN2, active compounds read low
  normalized growth: 0.911
S. cerevisiae deletion strains, locus YPR119W, strain clb2, active compounds read low
  normalized growth: 0.943
S. cerevisiae deletion strains, locus YPR141C, strain kar3, active compounds read low
  normalized growth: 0.924
S. cerevisiae deletion strains, locus YPR163C, strain tif3, active compounds read low
  normalized growth: 0.935
S. cerevisiae deletion strains, locus YPR167C, strain met16, active compounds read low
  normalized growth: 0.941
S. cerevisiae deletion strains, strain wtn01, active compounds read low
  normalized growth: 0.959
S. cerevisiae strains, strain wild type, active compounds read low
  normalized growth: 0.935
